Laboratory results from the supplement of paper PMC9844399.

tested on: HeLa; test: nuclear count per well, robust Z-score vs DMSO; higher = more cells (less toxicity); details: 10 µM; 6 h
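Throughout, for MALAT1 nuclear FISH intensity, robust Z-score vs DMSO: High-content confocal imaging of branched-DNA amplified FISH in 384-well plates, Hoechst-defined nuclei, score is well value minus plate DMSO median over DMSO robust SD, four wells per compound.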
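Throughout, for nuclear count per well, robust Z-score vs DMSO: Hoechst-stained nuclei counted by automated confocal imaging of four fields per well in 384-well plates, with the robust Z-score based on the per-plate DMSO median and robust SD.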

Row | Structure (SMILES) | nuclear count per well
1 | Clc1ccc(COC(Cn2ccnc2)c2ccc(Cl)cc2Cl)cc1 (stereo not drawn) [Econazole nitrate] | 0.426
2 | CCCC(=O)Nc1ncnc2c1ncn2[C@@H]1O[C@@H]2COP(=O)(O)O[C@H]2[C@H]1OC(=O)CCC [Dibutyrylcyclic AMP] | -0.946
3 | CC[C@H](C)[C@H](N)C1=N[C@H](C(=O)N[C@@H](CC(C)C)C(=O)N[C@H](CCC(=O)O)C(=O)N[C@H](C(=O)N[C@H]2CCCCNC(=O)[C@H](CC(N)=O)NC(=O)[C@@H](CC(=O)O)NC(=O)[C@H](Cc3cnc[nH]3)NC(=O)[C@@H](Cc3ccccc3)NC(=O)[C@H]([C@@H](C)CC)NC(=O)[C@@H](CCCN)NC2=O)[C@@H](C)CC)CS1 [Bacitracin] | 0.532
4 | NC(=O)Cc1cccc(C(=O)c2ccccc2)c1N [Nepafenac] | -0.0527
5 | COc1ccc(C=CC(=O)c2c(-c3ccccc3)c3cc(C)ccc3[nH]c2=O)cc1 [Ceranib 1] | -0.0949
6 | O=c1[nH]c2cc(C(F)(F)F)ccc2n1-c1cc(C(F)(F)F)ccc1O | -0.123
7 | N=C(N)NCCCC[C@@H]1NC(=O)CCSSC[C@@H](C(N)=O)NC(=O)[C@@H]2CCCN2C(=O)[C@H](Cc2c[nH]c3ccccc23)NC(=O)[C@H](CC(=O)O)NC(=O)CNC1=O [Eptifibatide] | 0.539
8 | Cc1cc(C(=O)NNCc2ccccc2)no1 [Isocarboxazid] | 0.132
9 | CCN(CC)CCOC(=O)C1(C2CCCCC2)CCCCC1 | 0.0346
10 | CC(=O)Nc1nnc(S(N)(=O)=O)s1 [Acetazolamide] | -0.436
11 | O=C(O)c1cccnc1Nc1cccc(C(F)(F)F)c1 [Niflumic acid] | 1.21
12 | C[N+](C)(C)CCOC(=O)CCC(=O)OCC[N+](C)(C)C | -0.221
13 | Nc1nc(=O)[nH]cc1F [Flucytosine] | 0.644
14 | CCOC(=O)[C@H](CCc1ccccc1)N[C@@H](C)C(=O)N1Cc2ccccc2C[C@H]1C(=O)O | -0.26
15 | O=C(O)c1ccccc1Nc1ccccc1 [N-Phenylanthranilic acid] | -2.93
16 | O=C1N=C(O)CN1N=Cc1ccc(-c2ccc([N+](=O)[O-])cc2)o1 | 0.912
17 | O=C(O)CCC/C=C\CC1C(O)CC(O)C1/C=C/C(O)COc1cccc(Cl)c1 (stereo not drawn) [Cloprostenol] | -0.538
18 | Nc1nc(Cl)nc2c1ncn2[C@H]1C[C@H](O)[C@@H](CO)O1 [Cladribine] | -0.899
19 | Nc1nc(F)nc2c1ncn2[C@@H]1O[C@H](COP(=O)(O)O)[C@@H](O)[C@@H]1O [Fludarabine Phosphate] | -0.316
20 | COc1cc(/C=C/C(=O)CC(=O)/C=C/c2ccc(O)c(OC)c2)ccc1O [Curcumin] | -1.34
21 | COc1cc2ncnc(Nc3cccc(Cl)c3)c2cc1OC | 0.518
22 | CCOC(=O)O[C@]1(C(=O)OCCl)CC[C@H]2[C@@H]3CCC4=CC(=O)C=C[C@]4(C)[C@H]3[C@@H](O)C[C@@]21C [Loteprednol Etabonate] | 1.34
23 | Cc1c(C)c2c(c(C)c1O)CCC(C)(COc1ccc(CC3SC(=O)NC3=O)cc1)O2 (stereo not drawn) [Troglitazone] | -0.125
24 | CNC(=O)c1cnn(-c2nc(N)c3ncn([C@@H]4O[C@H](CO)[C@@H](O)[C@H]4O)c3n2)c1 [Regadenoson] | 1.3
25 | CCCCCCCC/C=C\C/C=C\C/C=C\CCCC(=O)NCCO [Mead ethanolamide] | -0.6
26 | CC(=O)NC(C)(C)C(=O)N1CCC[C@H]1C(=O)NC(C)(C)C(=O)N[C@@H](C)C(=O)NC(C)(C)C(=O)N[C@@H](C)C(=O)N[C@@H](CCC(N)=O)C(=O)NC(C)(C)C(=O)N[C@H](C(=O)NC(C)(C)C(=O)NCC(=O)N[C@@H](CC(C)C)C(=O)NC(C)(C)C(=O)N1CCC[C@H]1C(=O)N[C@H](C(=O)NC(C)(C)C(=O)NC(C)(C)C(=O)N[C@@H](CCC(=O)O)C(=O)N[C@@H](CCC(N)=O)C(=O)N[C@H](CO)Cc1ccccc1)C(C)C)C(C)C [Alamethicin] | 0.383
27 | CC(=O)NC[C@H]1CN(c2ccc(N3CCOCC3)c(F)c2)C(=O)O1 [Linezolid] | 0.483

tested on: HeLa; test: MALAT1 nuclear FISH intensity, robust Z-score vs DMSO; higher = more nuclear MALAT1 lncRNA, active = -3 or less; details: 10 µM; 6 h

Row | Structure (SMILES) | MALAT1 nuclear FISH intensity
28 | OC[C@H]1O[C@@H](O[C@@H]2[C@@H](CO)OC(O)(CO)[C@H]2O)[C@H](O)[C@@H](O)[C@H]1O (mixture of isomers) [Lactulose] | -0.821 (inactive)
29 | Nc1ccc(S(=O)(=O)c2ccc(N)cc2)cc1 [Dapsone] | -0.937 (inactive)
30 | Cc1nc2n(c(=O)c1CCN1CCC(c3noc4cc(F)ccc34)CC1)CCCC2O (stereo not drawn) [Paliperidone] | 0.851 (inactive)
31 | CSc1ccc2c(c1)N(CCC1CCCCN1C)c1ccccc1S2 (stereo not drawn) | 1.31 (inactive)
32 | CCCCC[C@H](O)CC[C@H]1[C@H](O)CC(=O)[C@@H]1CCCCCCC(=O)O [13,14-Dihydro-PGE1] | 0.15 (inactive)
33 | CNCc1ccc(C)c(NC(=O)c2ccc(Nc3nc(-c4ccccc4)c4ccccc4n3)cc2)c1 | 4.23 (inactive)
